Data as given in PubChem BioAssay AID504891 (National Center for Advancing Translational Sciences (NCATS), 2011).
The whole screen tested about 390,000 compounds, of which about 35 (0.009%) were called active. Entries that show only a call come without a potency. About 6% were inconclusive and are not listed. The call rests on the fitted dose curve; in most records, active means well fitted inhibition curve with a large enough effect in the polarisation, with a control signal flat (not every such curve was filed as active); inconclusive means small, poorly fitted or top-dose-only effect, or effect the other way, or a change in a side signal; inactive means no such curve, though single readings can be large or run the other way; the % refers to the polarisation. Only a selection was taken, and actives are over-represented in it overall.
Potency means the concentration at half of the fitted maximal effect.

What follows are compounds tested against Peptidyl-prolyl cis-trans isomerase NIMA-interacting 1 (Homo sapiens) (UniProt Q13526) (assay: qHTS Assay to Find Inhibitors of Pin1). Details: Pin1 FP peptide displacement, HiFluor488, 10 min; series mostly up to 115 µM.
Peptidyl-prolyl cis-trans isomerase NIMA-interacting 1 (Homo sapiens), sequence (Q13526 whole entry, looked up): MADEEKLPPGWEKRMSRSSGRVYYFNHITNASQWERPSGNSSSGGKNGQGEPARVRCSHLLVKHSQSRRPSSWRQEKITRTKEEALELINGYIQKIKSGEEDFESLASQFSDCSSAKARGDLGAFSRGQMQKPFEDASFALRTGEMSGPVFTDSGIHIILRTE
Description: NIH Molecular Libraries Probe Production Network [MLPCN]
NIH Chemical Genomics Center [NCGC]
The unique chemical properties of Pro allow for the adoption of two completely distinct amide bond conformations (cis and trans). Peptidyl-prolyl cis/trans isomerases (PPIases) are evolutionary conserved enzymes that catalyze cis/trans isomerization of peptidyl-prolyl peptide bonds. Distinct from all other PPIases such as cyclophilins and FK506-binding proteins (FKBPs), Pin1 binds a subset of phos.Ser/Thr-Pro-containing proteins using its protein-targeting WW domain and isomerizes only specific phos.Ser/Thr-Pro bonds, which cannot be effectively catalyzed by other known PPIases.
Pin1-catalyzed conformational regulation can control a spectrum of activities of many key regulators in diverse cellular processes such as cell growth, genotoxic and other stress responses, immune response, germ cell development, neuronal differentiation and survival. Pin1 has emerged as a novel molecular timer that modulates its multiple targets at various steps of a given cellular process to synergistically control the amplitude and duration of a cellular response or process. Importantly, Pin1 is tightly regulated by multiple levels and its deregulation has an important role in a growing number of pathological conditions, including cancer, Alzheimer's disease, aging, asthma and microbial infection, providing a potentially new therapeutic option.
The goal of this screen is to find small-molecule inhibitors of Pin1 using a fluorescence polarization competition assay. A HiFluor-488-labeled peptide binds to the active site of Pin1 and can be displaced by compounds. Compounds were screened as a concentration-titration series that ranged from 57 uM to 0.7 nM.
NCGC Assay Protocol Summary:
Pin1 (0.6 uM) was dispensed into black, solid 1536-well plates at 2 uL/well in 10 mM HEPES (pH 7.5), 10 mM NaCl, 0.01% Tween20, 1 mM DTT, and 1% glycerol. Then, 23 nL of compounds or DMSO were delivered to each well using a pin tool. Two uL of Pin1-1b-HiFluor488 peptide (10 mM HEPES (pH 7.5), 10 mM NaCl, 0.01% Tween20, 1 mM DTT, and 1% glycerol, 0.02 uM Pin1-1b-HiFluor488) was then dispensed, and plates were incubated at room temperature for 10 min. The plates were measured on a ViewLux plate reader for fluorescence polarization signal using a 480/20 nM nm excitation filter and 540/25 nM nm S and P emission filters with a 20 second exposure. The %Activity was determined from the corrected fluorescence polarization values. Unlabeled Pin1-1c peptide was used as a control (3.5 mM two-fold serial; 20 uM final concentration) along with a 1x (0.3 uM) and 0x (no-enzyme) Pin1 enzyme control to normalize %Activity of identified inhibitors; 0x enzyme values corresponded to 100%Activity (full inhibition), while 1x Pin1 enzyme values were used to normalize 0%Activity (no inhibition).
Concentration-response curves were fitted to the signals arising from the resulting fluorescence polarization. The concentration-effect curves were then classified based on curve quality (r2), response magnitude and degree of measured activity, and compounds were subsequently categorized based on their curve class.
Keywords: Peptidyl prolyl isomerase, Pin1, fluorescence polarization, MLSMR, MLPCN, NIH Roadmap, qHTS, NCGC
With `COc1cc(F)c(S(=O)(=O)N2CCCN(S(=O)(=O)c3ccc(N)cc3)CC2)c(F)c1` the activity, negative = inhibition was “inactive”. For `O=C(c1ccc2c(c1)N(Cc1ccccc1)C(=O)c1ccccc1S2(=O)=O)N1CCC(Cc2ccccc2)CC1`, the activity, negative = inhibition was “inactive”. In the case of `COc1ccc(C2Nc3ccccc3C(=O)N2Cc2ccco2)cc1COc1cccc(NC(C)=O)c1` (configuration not stated), the activity, negative = inhibition is reported as “inactive”. In the case of `O=c1c2ccccc2nc2sc(Nc3ccc(Oc4ccccc4)cc3)nn12`, the activity, negative = inhibition is reported as “inactive”. `COC(=O)c1cnn(-c2ccc(C(=O)Nc3ccc(OC(F)(F)F)cc3)cc2)c1N` was tested, and the activity, negative = inhibition was “inactive”. In the case of `O=C(c1ccccc1F)N1CCC(c2nc3c(nnn3Cc3cccc(F)c3)c(=O)[nH]2)CC1`, the activity, negative = inhibition is reported as “inactive”. With `O=C(CC1Oc2ccc(Cl)cc2NC1=O)NCc1ccccc1` (configuration not stated) the activity, negative = inhibition was “inactive”. With `O=S1(=O)N=C(Oc2cccc(Br)c2)c2ccccc21` the activity, negative = inhibition was “inactive”. With `CN(C)c1ccc(C(=O)NCC(=O)OC(C(=O)Nc2cc(C(F)(F)F)ccc2Cl)c2ccccc2)cc1` (configuration not stated) the activity, negative = inhibition was “inactive”. `COc1ccc(N2CCN(C(=O)c3c(C)oc4nc(C)nc(N5CCCC5)c34)CC2)cc1` was tested, and the activity, negative = inhibition was “inactive”. `O=C1CCCC2=C1[C@@]1(CCC(c3ccccc3)C1)N=C(Nc1nc3ccccc3o1)N2` (some centres not stated) was tested, and the activity, negative = inhibition was “inactive”. In the case of `CCCC(=O)Nc1cc(C(=O)NCc2ccc(OC)cc2)ccc1S(=O)(=O)c1ccc(Cl)cc1`, the activity, negative = inhibition is reported as “inactive”. In the case of `O=S(=O)(c1ccc2c(c1)OCCO2)N1CCN(S(=O)(=O)c2cc(F)ccc2F)CC1`, the activity, negative = inhibition is reported as “inactive”. In the case of `Cc1ccc(CNc2ncnc3cc(-c4ccc5c(c4)OCO5)ccc23)o1`, the activity, negative = inhibition is reported as “inactive”. For `Cc1ccc2sc(N(Cc3cccnc3)C(=O)C3COc4ccccc4O3)nc2c1C` (configuration not stated), the activity, negative = inhibition was “inactive”. `COc1ccc(C2/C=C\CN(C(=O)c3ccc(C)cc3)C(Cc3ccccc3)C(=O)N2Cc2ccc(F)cc2)cc1` (configuration not stated) was tested, and the activity, negative = inhibition was “inactive”. With `CC1CCCN(S(=O)(=O)c2ccc3[nH]c(=O)cc(C(=O)NCCc4ccc(Cl)cc4)c3c2)C1` (configuration not stated) the activity, negative = inhibition was “inactive”. In the case of `COc1ccc(CN(Cc2ccccc2)C(=O)c2ccc(O)cc2)cc1COc1ccc(NC(C)=O)cc1`, the activity, negative = inhibition is reported as “inactive”. For `Cc1ccc2[nH]c3c(=O)n(CC(=O)NC(C)C)ncc3c2c1`, the activity, negative = inhibition was “inactive”. With `CC1CCCCN1S(=O)(=O)c1ccc(F)c(C(=O)Nc2ccccc2C(F)(F)F)c1` (configuration not stated) the activity, negative = inhibition was “inactive”. With `O=C1CCc2cc(S(=O)(=O)Nc3cccc(Oc4ccccc4)c3)ccc2N1` the activity, negative = inhibition was “inactive”. In the case of `Cc1ccc(-c2nnc3c4ccccc4c(C)nn23)cc1NC(=O)c1cccc(Br)c1`, the activity, negative = inhibition is reported as “inactive”. With `CCOC(=O)N1CCc2c(sc3c2c(=O)n(Cc2ccccc2)c(=O)n3CC(=O)Nc2cccc(C)c2)C1` the activity, negative = inhibition was “inactive”. With `CC(Nc1ncnc2ccc(-c3ccc4c(c3)OCO4)cc12)c1ccco1` (configuration not stated) the activity, negative = inhibition was “inactive”. `Cc1nn2c(=O)cc(COC(=O)c3ccccc3NC(=O)COc3ccccc3C)nc2s1` was tested, and the activity, negative = inhibition was “inactive”. For `N#Cc1ccc(OC2=NS(=O)(=O)c3ccccc32)cc1`, the activity, negative = inhibition was “inactive”. `CCCS(=O)(=O)N1CCC(n2c(C(F)(F)F)nc3cccnc32)CC1` was tested, and the activity, negative = inhibition was “inactive”. With `CCN(Cc1ccccc1)C(=O)c1cn(-c2cccc(OC)c2)c(=O)c2ccccc12` the activity, negative = inhibition was “inactive”. For `COCCNC(=O)CSc1nc(-c2ccccc2)[nH]c1-c1ccc(C)cc1`, the activity, negative = inhibition was “inactive”. With `O=C(CN1c2ccccc2S(=O)(=O)c2ccccc21)Nc1cccc(C(F)(F)F)c1` the activity, negative = inhibition was “inactive”. `N#Cc1nc(NCc2ccc(Cl)c(Cl)c2)c2ncn(CCCO)c2n1` was tested, and the activity, negative = inhibition was “inactive”. For `COc1ccc(-c2onc(C)c2C)cc1S(=O)(=O)NCc1cccs1`, the activity, negative = inhibition was “inactive”. `COc1ccc(C2Nc3ccccc3C(=O)N2Cc2ccc(CNC(=O)CO)cc2)cc1COc1ccc(NC(C)=O)cc1` (configuration not stated) was tested, and the activity, negative = inhibition was “inactive”. With `C#CCOc1ccc(C2CC(=O)Nc3c2c(C)nn3-c2nc(C)cc(C)n2)cc1` (configuration not stated) the activity, negative = inhibition was “inactive”. With `COCCNS(=O)(=O)c1cc(-c2nn3c(C)nnc3c3ccccc23)ccc1C` the activity, negative = inhibition was “inactive”. `O=C1NS(=O)(=O)c2ccccc21` was tested, and the activity, negative = inhibition was “inactive”. In the case of `COc1ccc(Cn2cc(C(=O)c3ccc(C)cc3)c(=O)c3cc(OC)c(OC)cc32)cc1`, the activity, negative = inhibition is reported as “inactive”. `COc1ccc(CC(=O)N2CC(=O)Nc3ccc(Br)cc3C2c2ccc(F)cc2)cc1OC` (configuration not stated) was tested, and the activity, negative = inhibition was “inactive”. With `Cc1ccc(-c2nc3ccccn3c2Nc2c(C)cccc2C)o1` the activity, negative = inhibition was “inactive”. `COc1cccc(C2C(C(=O)Nc3ccc(C)cc3C)=C(C)Nc3c(C(=O)Nc4ccccc4)cnn32)c1` (configuration not stated) was tested, and the activity, negative = inhibition was “inactive”. With `O=[S+]([O-])(c1ccc(OC(F)(F)F)cc1)N1CCN([S+](=O)([O-])c2ccc3c(c2)OCCO3)CC1` the activity, negative = inhibition was “inactive”. In the case of `COc1ccc(-c2ccc(C3C4C=CCCC4(C)C(=O)N3Cc3ccccc3)c(F)c2)cc1OC` (configuration not stated), the activity, negative = inhibition is reported as “inactive”. `CN(C(=O)COC(=O)c1cc(-c2ccco2)nc2ccccc12)C1CCS(=O)(=O)C1` (configuration not stated) was tested, and the Potency was 35.5 µM (active). For `N#CN1CCC(NS(=O)(=O)c2cccc(F)c2)C1` (configuration not stated), the activity, negative = inhibition was “inactive”. `Cc1ccccc1CN1CCC(CNC(=O)c2cc3ccc4cccnc4c3[nH]2)CC1` was tested, and the activity, negative = inhibition was “inactive”. In the case of `COc1ccccc1/C=C/c1nc(C#N)c(NC(C)c2ccccc2)o1` (configuration not stated), the activity, negative = inhibition is reported as “inactive”. In the case of `O=C(NCC1CC1)C1(C(F)(F)F)C/C(=C\CCO)CCCO1` (configuration not stated), the activity, negative = inhibition is reported as “inactive”. For `Cc1cc(C)n2ncc(C(=O)N3CCCC3)c2n1`, the activity, negative = inhibition was “inactive”. With `COc1ccc(OCc2ccc(-c3nc(C#N)c(N4CCN(c5ccccc5)CC4)o3)o2)cc1` the activity, negative = inhibition was “inactive”. For `COc1cc(OC)c2c(C)cc(=O)oc2c1C(CCN1CCCCC1)c1ccc(N(C)C)cc1` (configuration not stated), the activity, negative = inhibition was “inactive”. For `CCCCn1c(=O)c2oc3ccccc3c2n(CC(=O)Nc2ccccc2OC)c1=O`, the activity, negative = inhibition was “inactive”. In the case of `O=C(CNC(=O)c1ccc(Cl)cc1Cl)OC(C(=O)Nc1cc(C(F)(F)F)ccc1Cl)c1ccccc1` (configuration not stated), the activity, negative = inhibition is reported as “inactive”. For `O=S(=O)(NCCc1nnc2ccc(SCc3ccc(Cl)cc3Cl)nn12)c1ccccc1`, the activity, negative = inhibition was “inactive”. With `COc1ccc(OC)c(NC(=O)CN2CCCN(Cc3cc(C)ccc3C)S2(=O)=O)c1` the activity, negative = inhibition was “inactive”. In the case of `COc1ccc(-c2ccc3ncnc(NCc4cccs4)c3c2)cc1OC`, the activity, negative = inhibition is reported as “inactive”. `O=C(O)c1ccc(Cn2c(SCc3ccc(F)cc3)nc3ccncc32)cc1` was tested, and the activity, negative = inhibition was “inactive”. With `Cc1ccc(C)c(N2CCN(C(=O)C3CCC(CNS(=O)(=O)c4cccs4)CC3)CC2)c1` (configuration not stated) the activity, negative = inhibition was “inactive”. For `Cc1ccccc1CNC(=O)C(=O)NCC(c1cccs1)S(=O)(=O)c1cccs1` (configuration not stated), the activity, negative = inhibition was “inactive”. In the case of `Cc1cccc2c1-c1sc(C(=O)Nc3ccc(F)cc3F)cc1CO2`, the activity, negative = inhibition is reported as “inactive”. `COc1ccc(N2CCN(S(=O)(=O)CCNC(=O)C(c3ccccc3)c3ccccc3)CC2)cc1` was tested, and the activity, negative = inhibition was “inactive”. `O=C(COc1ccccc1)NCc1ccc2c(c1)CCN2C(=O)c1ccc(F)cc1` was tested, and the activity, negative = inhibition was “inactive”. `COc1ccc(NC(=O)CCc2nnc3n(CC(C)C)c(=O)c4ccccc4n23)cc1OC` was tested, and the activity, negative = inhibition was “inactive”.
